This note sets out measurements from PubChem BioAssay (NCATS).

Molecules are shown by their SMILES. Results filed as inconclusive are left out. Where a call stands in place of a potency, no number is given. Calls of active or inactive are those of the source. Calls come from the whole dose curve.
Potency is the fitted concentration of half-maximal effect.

This test is described as follows: qHTS assay for small molecule disruptors of the mitochondrial membrane potential - 1 hr assay (AID 651754). Note: nearly all actives have a fitted effect of over 35% in size. Particulars: series mostly up to 92.2 µM. The source says:
National Center for Advancing Translational Sciences [NCATS]
NIH Chemical Genomics Center [NCGC]
National Institutes of Environmental Health Sciences [NIEHS]
National Toxicology Program [NTP]
Mitochondrial membrane potential (MMP), one of the parameters for mitochondrial function, is generated by mitochondrial electron transport chain that creates an electrochemical gradient by a series of redox reactions. This gradient drives the synthesis of ATP, a crucial molecule for various cellular processes. Measuring MMP in living cells is commonly used to assess the effect of chemicals on mitochondrial function. […] The dye accumulates in the mitochondria of healthy cells as aggregates, with red fluorescence. The mitochondrial potential collapses and the dye can no longer accumulate in the mitochondria and remains in the cytoplasm in monomers, with green fluorescence.
2,000 HepG2 cells in 5 uL/well were dispensed into black, clear-bottom 1536-well plates using a Multidrop Combi (Thermo Scientific) dispenser. The assay plates were incubated overnight at 37C to allow cells to attach to the wells, followed by the transfer of 23 nL compound or DMSO vehicle by a pin tool (Kalypsys). The plates were incubated for 1 hr at 37C and 5% CO2, followed by the addition of 5 uL of 2X Mito-MPS dye (BD Biosciences) into each well using Flying Reagent Dispenser (Aurora Discovery) and then following 30 min incubation at 37C. Fluorescence intensity (490nm excitation and 535nm emission for monomers; and 540nm excitation and 590nm emissions for aggregates) was measured using an Envision plate reader.
Regarding `CCC[CH2][Sn]([Cl])([Cl])[Cl]`, the Potency entry is “inactive”.
As for `Clc1cccc(C(Cl)(Cl)Cl)n1`, the Potency entry is “inactive”.
To `C=CC(=O)OCC` belongs “inactive”.
In the case of `CC(C)(C)OOC(C)(C)C`, the Potency result is “inactive”.
In the case of `CCCC(=O)Cl`, the Potency result is “inactive”.
With `O=C1C(Cl)=C(Cl)C(=O)C(Cl)=C1Cl`, the Potency entry is “inactive”.
Turning to `C1CCC2CCCCC2C1` (stereo not given), the Potency result is “inactive”.
The entry for `CC(C)(OO)c1ccccc1` is “inactive”; for `O=C(Cl)C(Cl)(Cl)Cl` it is “inactive”.
On to `Brc1ccccc1`, for which the Potency entry was “inactive”.
The entry for `C[N+](C)(C)Cc1ccccc1` is “inactive”.
Regarding `Cc1cccc(C#N)c1`, the Potency entry is “inactive”.
As to `C[C@H]1CCCC(=O)CCC/C=C/c2cc(O)cc(O)c2C(=O)O1`, the Potency is 37.6 µM (active).
For `COc1ccc(N)cc1`, the Potency entry was “inactive”.
Consider `c1ccc(OP(Oc2ccccc2)Oc2ccccc2)cc1`, for which the Potency entry was “inactive”.
In the case of `c1ccc(N=Nc2ccccc2)cc1`, the Potency result is “inactive”.
To `ClC1=C(Cl)C2(Cl)C3C4C=CC(C4)C3C1(Cl)C2(Cl)Cl` (stereo not given) belongs “inactive”; to `CCCCCCCC(=O)Cl`, “inactive”; to `ClC(Cl)(Cl)c1ccccc1`, “inactive”.
As to `ClCBr`, the Potency entry was “inactive”.
The entry for `O=C(O)COc1ccc(Cl)cc1Cl` is “inactive”; for `c1nc[nH]n1` it is “inactive”.
To `O=C(Cl)/C=C/C(=O)Cl` belongs “inactive”.
The entry for `Cc1cccc([N+](=O)[O-])c1` is “inactive”; for `C=CCOC(C)=O` it is “inactive”.
For the compound `Cc1ccccc1N`, the Potency result was “inactive”.
To `NC(=S)Nc1ccccc1` belongs “inactive”; to `C=CC(=C)C`, “inactive”; to `COc1ccc(C=O)cc1OC`, “inactive”.
The entry for `C=C(Cl)Cl` is “inactive”; for `CC(O)CCl` (stereo not given) it is “inactive”; for `O=NN(c1ccccc1)c1ccccc1` it is “inactive”.
Take `Cc1ccc([N+](=O)[O-])cc1C`: the Potency result is “inactive”.
As for `Nc1ccccc1Cl`, the Potency entry is “inactive”.
The entry for `ClC(Cl)=C(Cl)C(Cl)=C(Cl)Cl` is “inactive”; for `CC(=O)[O-].CC(=O)[O-].O.O.O.[Pb+2]` it is “inactive”; for `CCSC(=O)Cl` it is “inactive”.
As to `Oc1ccc(Cl)cc1Cl`, the Potency entry was “inactive”.
Regarding `ClC(Cl)=C(Cl)Cl`, the Potency result was “inactive”.
The entry for `OCC(Br)CBr` (stereo not given) is “inactive”.
